Test results published in PubChem BioAssay AID1159580 (chemical genetic matrix, 2015).
In all, about 5,500 compounds went through this assay and about 2,000 (36%) were called active. Another 18% or so got no clear call; they are omitted. Cut-off read from the data, not from the text of the source: active = normalized growth mostly below about 0.91 (no sharp cut-off); inconclusive = no clear call, values can overlap the other calls; inactive = mostly above about 0.92. The list shows a part of the results.

Test: chemical genetic growth profiling, strain panel (AID 1159580);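 note: tested at 20 µM; growth read once vehicle control cultures reached saturation at 30 °C; 1 = growth at the plate median or of vehicle wells; lower values mean less growth of the strain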
Conditions: growth OD
[1] = S. cerevisiae deletion strains, locus YAL013W, strain DEP1, stronger effect = lower value
[2] = S. cerevisiae deletion strains, locus YBR229C, strain ROT2, stronger effect = lower value
[3] = S. cerevisiae deletion strains, locus YDL101C, strain DUN1, stronger effect = lower value
[4] = S. cerevisiae deletion strains, locus YDR150W, strain NUM1, stronger effect = lower value
[5] = S. cerevisiae deletion strains, locus YEL061C, strain CIN8, stronger effect = lower value
[6] = S. cerevisiae deletion strains, locus YGR078C, strain PAC10, stronger effect = lower value
[7] = S. cerevisiae deletion strains, locus YHR030C, strain SLT2, stronger effect = lower value
[8] = S. cerevisiae deletion strains, locus YHR087W, strain rtc3, stronger effect = lower value
[9] = S. cerevisiae deletion strains, locus YJL187C, strain SWE1, stronger effect = lower value
[10] = S. cerevisiae deletion strains, locus YJR043C, strain POL32, stronger effect = lower value
[11] = S. cerevisiae deletion strains, locus YJR075W, strain HOC1, stronger effect = lower value
[12] = S. cerevisiae deletion strains, locus YKL190W, strain CNB1, stronger effect = lower value
[13] = S. cerevisiae deletion strains, locus YLR039C, strain RIC1, stronger effect = lower value
[14] = S. cerevisiae deletion strains, locus YLR058C, strain SHM2 (second series), stronger effect = lower value
[15] = S. cerevisiae deletion strains, locus YLR085C, strain ARP6, stronger effect = lower value
[16] = S. cerevisiae deletion strains, locus YLR262C, strain YPT6, stronger effect = lower value
[17] = S. cerevisiae deletion strains, locus YML094W, strain GIM5, stronger effect = lower value
[18] = S. cerevisiae deletion strains, locus YMR219W, strain ESC1, stronger effect = lower value
[19] = S. cerevisiae deletion strains, locus YMR263W, strain SAP30, stronger effect = lower value
[20] = S. cerevisiae deletion strains, locus YNL153C, strain GIM3, stronger effect = lower value
[21] = S. cerevisiae deletion strains, locus YNL298W, strain CLA4 (second series), stronger effect = lower value
[22] = S. cerevisiae deletion strains, locus YNL322C, strain KRE1, stronger effect = lower value
[23] = S. cerevisiae deletion strains, locus YNR030W, strain Alg12, stronger effect = lower value
[24] = S. cerevisiae deletion strains, locus YPL055C, strain LGE1, stronger effect = lower value
[25] = S. cerevisiae deletion strains, locus YPL241C, strain CIN2, stronger effect = lower value
[26] = S. cerevisiae deletion strains, locus YPR135W, strain CTF4, stronger effect = lower value

Measured: normalized growth

COc1cccc(NC(=O)NC2Cc3ccccc3C2)c1
inactive: [1] 0.975 | [2] 0.998 | [3] 0.991 | S. cerevisiae deletion strains, locus YDL134C, strain PPH21, stronger effect = lower value 0.989 | [4] 0.867 | [5] 1 | [6] 0.989 | [7] 0.929 | [8] 1 | [9] 0.998 | [10] 0.982 | [11] 0.996 | [12] 0.996 | [13] 0.996 | [14] 0.992 | [15] 0.952 | [16] 0.96 | [17] 0.992 | [18] 0.99 | [19] 0.927 | S. cerevisiae deletion strains, locus YMR307W, strain GAS1, stronger effect = lower value 0.999 | [20] 0.994 | [21] 0.973 | [22] 1.01 | [23] 0.978 | S. cerevisiae deletion strains, locus YOL006C, strain TOP1, stronger effect = lower value 0.937 | [24] 0.883 | [25] 0.986 | [26] 0.877

O=C(COC(=O)c1ccccc1C(=O)c1ccccc1)c1ccccc1
inactive: [1] 0.984 | [2] 0.988 | [3] 0.97 | [4] 0.969 | [5] 0.989 | [6] 0.98 | S. cerevisiae deletion strains, locus YGR229C, strain SMI1, stronger effect = lower value 0.993 | [7] 0.861 | [8] 0.98 | [10] 0.979 | [11] 0.957 | [12] 0.998 | [13] 0.912 | [14] 0.984 | [15] 0.936 | [16] 0.933 | [17] 0.99 | [18] 0.978 | [19] 0.902 | [20] 0.99 | [21] 0.971 | [22] 0.989 | [23] 0.975 | [24] 0.979 | [25] 0.95 | [26] 0.868 | S. cerevisiae strains, strain wild type, stronger effect = lower value 1

Cc1cccc(C(=O)c2ccccc2C(=O)O)c1
inactive: [1] 1.01 | [2] 1.02 | [3] 1 | [4] 0.905 | [5] 1.01 | [6] 0.997 | [7] 1.06 | [8] 1.01 | [9] 0.998 | [10] 1.02 | [11] 1 | [12] 0.997 | [13] 0.986 | [14] 1.01 | [15] 1.03 | [16] 0.984 | [17] 1.01 | [18] 1.01 | [19] 0.991 | S. cerevisiae deletion strains, locus YNL128W, strain TEP1, stronger effect = lower value 1.01 | [20] 1.02 | [21] 1.04 | [22] 0.993 | [23] 1.01 | [24] 1.02 | [25] 1.01 | [26] 1.02

C/C(=N/NC(=O)c1ccc(C(C)(C)C)cc1)c1ccccc1O
inactive: S. cerevisiae deletion strains, locus YAR019C, strain CDC15, stronger effect = lower value 0.985 | S. cerevisiae deletion strains, locus YBL105C, strain PKC1, stronger effect = lower value 0.979 | S. cerevisiae deletion strains, locus YBR135W, strain CKS1, stronger effect = lower value 0.969 | S. cerevisiae deletion strains, locus YBR136W, strain MEC1, stronger effect = lower value 0.979 | S. cerevisiae deletion strains, locus YBR160W, strain CDC28, stronger effect = lower value 0.98 | S. cerevisiae deletion strains, locus YDL017W, strain CDC7, stronger effect = lower value 0.979 | S. cerevisiae deletion strains, locus YDL028C, strain MPS1, stronger effect = lower value 0.974 | [3] 0.963 | S. cerevisiae deletion strains, locus YDL108W, strain KIN28, stronger effect = lower value 0.972 | S. cerevisiae deletion strains, locus YDL132W, strain cdc53, stronger effect = lower value 0.98 | S. cerevisiae deletion strains, locus YDL214C, strain PRR2, stronger effect = lower value 0.976 | S. cerevisiae deletion strains, locus YDR052C, strain DBF4, stronger effect = lower value 0.979 | S. cerevisiae deletion strains, locus YDR054C, strain cdc34, stronger effect = lower value 0.978 | S. cerevisiae deletion strains, locus YDR226W, strain ADK1, stronger effect = lower value 0.971 | S. cerevisiae deletion strains, locus YDR477W, strain SNF1, stronger effect = lower value 0.985 | S. cerevisiae deletion strains, locus YER123W, strain YCK3, stronger effect = lower value 0.97 | S. cerevisiae deletion strains, locus YER133W, strain GLC7, stronger effect = lower value 0.979 | S. cerevisiae deletion strains, locus YFL009W, strain cdc4, stronger effect = lower value 0.977 | S. cerevisiae deletion strains, locus YFL029C, strain CAK1, stronger effect = lower value 0.974 | S. cerevisiae deletion strains, locus YFR003C, strain YPI1, stronger effect = lower value 0.979 | S. cerevisiae deletion strains, locus YFR019W, strain FAB1, stronger effect = lower value 1.01 | S. cerevisiae deletion strains, locus YFR028C, strain CDC14, stronger effect = lower value 0.981 | S. cerevisiae deletion strains, locus YGR040W, strain KSS1, stronger effect = lower value 0.994 | S. cerevisiae deletion strains, locus YGR052W, strain FMP48, stronger effect = lower value 1 | S. cerevisiae deletion strains, locus YGR092W, strain DBF2, stronger effect = lower value 0.934 | [7] 0.876 | S. cerevisiae deletion strains, locus YHR079C, strain IRE1, stronger effect = lower value 0.952 | S. cerevisiae deletion strains, locus YHR082C, strain KSP1, stronger effect = lower value 1.07 | S. cerevisiae deletion strains, locus YHR205W, strain SCH9, stronger effect = lower value 0.995 | S. cerevisiae deletion strains, locus YIL147C, strain SLN1, stronger effect = lower value 0.976 | S. cerevisiae deletion strains, locus YJL095W, strain BCK1, stronger effect = lower value 0.972 | S. cerevisiae deletion strains, locus YJL128C, strain PBS2, stronger effect = lower value 0.939 | S. cerevisiae deletion strains, locus YJL157C, strain FAR1, stronger effect = lower value 0.981 | S. cerevisiae deletion strains, locus YJR016C, strain ILV3, stronger effect = lower value 0.987 | S. cerevisiae deletion strains, locus YJR066W, strain TOR1 (second series), stronger effect = lower value 0.969 | S. cerevisiae deletion strains, locus YJR066W, strain TOR1, stronger effect = lower value 1.05 | S. cerevisiae deletion strains, locus YKL048C, strain ELM1, stronger effect = lower value 0.985 | S. cerevisiae deletion strains, locus YKL067W, strain YNK1, stronger effect = lower value 0.966 | S. cerevisiae deletion strains, locus YKL101W, strain HSL1, stronger effect = lower value 0.987 | S. cerevisiae deletion strains, locus YKL193C, strain SDS22, stronger effect = lower value 0.988 | S. cerevisiae deletion strains, locus YKL203C, strain TOR2, stronger effect = lower value 1.01 | S. cerevisiae deletion strains, locus YLR133W, strain CKI1, stronger effect = lower value 0.988 | S. cerevisiae deletion strains, locus YLR403W, strain SFP1, stronger effect = lower value 1 | S. cerevisiae deletion strains, locus YML070W, strain DAK1, stronger effect = lower value 0.964 | S. cerevisiae deletion strains, locus YMR001C, strain CDC5, stronger effect = lower value 0.978 | S. cerevisiae deletion strains, locus YMR205C, strain PFK2 (second series), stronger effect = lower value 0.981 | S. cerevisiae deletion strains, locus YMR277W, strain FCP1, stronger effect = lower value 0.98 | S. cerevisiae deletion strains, locus YNL006W, strain LST8, stronger effect = lower value 0.976 | S. cerevisiae deletion strains, locus YNL020C, strain ARK1, stronger effect = lower value 1.01 | S. cerevisiae deletion strains, locus YNL161W, strain CBK1, stronger effect = lower value 0.983 | S. cerevisiae deletion strains, locus YNL183C, strain NPR1, stronger effect = lower value 1.01 | S. cerevisiae deletion strains, locus YNL207W, strain RIO2, stronger effect = lower value 0.969 | S. cerevisiae deletion strains, locus YNL222W, strain SSU72, stronger effect = lower value 0.976 | S. cerevisiae deletion strains, locus YNL307C, strain MCK1 (second series), stronger effect = lower value 1.01 | S. cerevisiae deletion strains, locus YOL078W, strain AVO1, stronger effect = lower value 0.986 | S. cerevisiae deletion strains, locus YOL136C, strain PFK27, stronger effect = lower value 0.977 | S. cerevisiae deletion strains, locus YOR061W, strain CKA2, stronger effect = lower value 0.995 | S. cerevisiae deletion strains, locus YOR119C, strain RIO1, stronger effect = lower value 1.05 | S. cerevisiae deletion strains, locus YOR231W, strain MKK1, stronger effect = lower value 0.952 | S. cerevisiae deletion strains, locus YOR329C, strain SCD5, stronger effect = lower value 0.975 | S. cerevisiae deletion strains, locus YPL031C, strain PHO85, stronger effect = lower value 0.979 | S. cerevisiae deletion strains, locus YPL153C, strain RAD53, stronger effect = lower value 0.981 | S. cerevisiae deletion strains, locus YPL204W, strain HRR25, stronger effect = lower value 0.967 | S. cerevisiae deletion strains, locus YPL209C, strain IPL1, stronger effect = lower value 0.977 | S. cerevisiae deletion strains, locus YPR025C, strain CCL1, stronger effect = lower value 0.971 | S. cerevisiae deletion strains, locus YPR106W, strain ISR1, stronger effect = lower value 0.986 | S. cerevisiae deletion strains, locus YPR111W, strain DBF20, stronger effect = lower value 0.972 | S. cerevisiae deletion strains, strain NNK1, stronger effect = lower value 0.966 | S. cerevisiae deletion strains, strain TSCII, stronger effect = lower value 0.981
active: S. cerevisiae deletion strains, locus YLR113W, strain HOG1, stronger effect = lower value 0.779 | S. cerevisiae deletion strains, locus YPL256C, strain CLN2, stronger effect = lower value 0.808
